For some assays here: Potency and affinity values are given separately.

What all share (set-up): scale not given: direction of the effect not stated beside the values
Assay [1] concerns the target Protein translocase subunit SecA (Escherichia coli (strain K12)) (UniProt P10408). The assay can be described thus: Assay to Identify E. coli SecA ATPase Inhibitors. It counts as functional. The note with it: 30 µM.
Assay [2] deals with T1, Ubiquitin-activating enzyme e1, putative (Leishmania donovani (strain BPK282A1)) (UniProt E9BSI1).
T1 sequence (whole entry): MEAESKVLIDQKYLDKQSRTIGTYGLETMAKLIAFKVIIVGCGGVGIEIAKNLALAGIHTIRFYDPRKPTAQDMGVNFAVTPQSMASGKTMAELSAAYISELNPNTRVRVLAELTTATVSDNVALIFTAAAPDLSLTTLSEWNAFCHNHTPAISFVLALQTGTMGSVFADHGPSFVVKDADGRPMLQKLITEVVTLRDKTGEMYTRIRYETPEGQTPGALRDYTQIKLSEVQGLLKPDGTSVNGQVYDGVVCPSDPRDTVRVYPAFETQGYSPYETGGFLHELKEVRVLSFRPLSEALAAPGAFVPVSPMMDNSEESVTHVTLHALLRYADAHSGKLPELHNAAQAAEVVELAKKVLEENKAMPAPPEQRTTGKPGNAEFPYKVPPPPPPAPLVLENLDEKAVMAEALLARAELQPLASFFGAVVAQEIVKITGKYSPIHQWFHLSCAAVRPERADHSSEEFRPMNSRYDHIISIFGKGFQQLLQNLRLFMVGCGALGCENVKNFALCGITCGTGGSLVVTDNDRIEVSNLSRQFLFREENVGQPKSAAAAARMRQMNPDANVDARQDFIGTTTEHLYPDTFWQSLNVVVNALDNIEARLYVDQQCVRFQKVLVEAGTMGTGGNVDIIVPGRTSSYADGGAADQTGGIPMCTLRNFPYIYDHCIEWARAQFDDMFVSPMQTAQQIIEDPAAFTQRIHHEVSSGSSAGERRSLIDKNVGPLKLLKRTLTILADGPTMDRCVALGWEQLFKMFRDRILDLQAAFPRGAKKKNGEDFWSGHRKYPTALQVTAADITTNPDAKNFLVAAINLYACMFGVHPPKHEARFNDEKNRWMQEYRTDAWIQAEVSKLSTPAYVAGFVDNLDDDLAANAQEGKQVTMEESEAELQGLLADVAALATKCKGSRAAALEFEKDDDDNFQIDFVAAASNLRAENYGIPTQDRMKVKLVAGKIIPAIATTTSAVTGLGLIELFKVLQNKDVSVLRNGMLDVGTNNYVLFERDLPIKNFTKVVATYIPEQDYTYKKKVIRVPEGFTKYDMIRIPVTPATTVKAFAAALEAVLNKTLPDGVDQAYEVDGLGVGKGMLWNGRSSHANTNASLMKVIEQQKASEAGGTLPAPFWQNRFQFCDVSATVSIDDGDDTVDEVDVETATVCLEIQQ
The assay can be described thus: Leishmania donovani Ubiquitin Activating Enzyme (LdE1). It counts as functional. The settings on record: 30 µM.

Assay [3] has as its target AMP-activated protein kinase, AMPK (Homo sapiens) (UniProt P54646+O43741+P54619+Q9UGJ0+Q9Y478+Q13131+Q9UGI9). The assay can be described thus: AMP-dependent Kinase enzyme assay. An in vitro enzyme assay that detects ADP turnover that is directly proportional to AMPK activity. This uses naive AMPK that is activated during the assay with MK-8722. It counts as functional. The settings on record: 30 µM.

Assay [4] has as its target Sialic acid-binding Ig-like lectin 9 (Homo sapiens) (UniProt Q9Y336). The assay can be described thus: Hs-Siglec9 ALPHAscreen SOP 20170721. The note with it: 10 µM. In general terms: Bead proximity is the source of the signal in Alpha formats.
The next assay relates to Trypanosoma cruzi. The assay can be described thus: Trypanosoma cruzi phosphomannomutase and mannose-1-phosphate guanylyltransferase assay. It counts as functional. The note with it: 10 µM.
In assay [5] the target is T2, Arginase-2, mitochondrial (Homo sapiens) (UniProt P78540).
T2 sequence (whole entry): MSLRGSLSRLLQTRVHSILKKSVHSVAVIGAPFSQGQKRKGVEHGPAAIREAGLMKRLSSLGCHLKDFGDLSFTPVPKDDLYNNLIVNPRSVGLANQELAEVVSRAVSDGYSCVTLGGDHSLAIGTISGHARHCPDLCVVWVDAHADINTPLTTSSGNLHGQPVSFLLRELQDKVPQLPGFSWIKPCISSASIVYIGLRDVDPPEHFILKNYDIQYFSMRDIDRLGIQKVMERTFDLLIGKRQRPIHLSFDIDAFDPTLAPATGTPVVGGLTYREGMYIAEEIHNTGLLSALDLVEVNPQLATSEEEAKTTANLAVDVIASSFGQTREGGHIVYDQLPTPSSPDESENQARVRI
The experiment in a line: in vitro enzyme assay to detect the production of urea directly proportional to the activity of Arginase II. Further: in the data most compounds retested in dose-response had high values. The format is functional. The settings on record: 33.3 µM.

Assay [6] has as its target T3, Proteasome subunit beta (Trypanosoma cruzi) (UniProt O96673).
T3 sequence (whole entry): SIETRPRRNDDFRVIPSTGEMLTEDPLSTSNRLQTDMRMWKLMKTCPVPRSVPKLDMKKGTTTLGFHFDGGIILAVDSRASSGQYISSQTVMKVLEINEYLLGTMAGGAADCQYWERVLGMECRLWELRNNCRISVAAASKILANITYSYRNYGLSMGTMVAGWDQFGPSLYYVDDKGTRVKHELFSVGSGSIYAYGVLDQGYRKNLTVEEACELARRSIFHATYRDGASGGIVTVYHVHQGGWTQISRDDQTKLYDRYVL
The assay can be described thus: Trypanosoma cruzi proteasome chymotrypsin-like activity (TcProtChymo) assay. Further: in the data most compounds retested in dose-response had high values. The note with it: 9.37 µM. It counts as functional.

For the next assay, the species on record is Homo sapiens. The experiment in a line: To identify inhibition of the IFN signalling (Jak-Stat) pathway via expression of an eGFP reporter gene under the control of an IFN-stimulated response element (ISRE) containing MxA promoter. The format is functional. The settings on record: 30 µM.
Assay [7] has as its target T4, Tyrosyl-tRNA synthetase, putative (Trypanosoma cruzi (strain CL Brener)) (UniProt Q4DSP6).
T4 sequence (whole entry): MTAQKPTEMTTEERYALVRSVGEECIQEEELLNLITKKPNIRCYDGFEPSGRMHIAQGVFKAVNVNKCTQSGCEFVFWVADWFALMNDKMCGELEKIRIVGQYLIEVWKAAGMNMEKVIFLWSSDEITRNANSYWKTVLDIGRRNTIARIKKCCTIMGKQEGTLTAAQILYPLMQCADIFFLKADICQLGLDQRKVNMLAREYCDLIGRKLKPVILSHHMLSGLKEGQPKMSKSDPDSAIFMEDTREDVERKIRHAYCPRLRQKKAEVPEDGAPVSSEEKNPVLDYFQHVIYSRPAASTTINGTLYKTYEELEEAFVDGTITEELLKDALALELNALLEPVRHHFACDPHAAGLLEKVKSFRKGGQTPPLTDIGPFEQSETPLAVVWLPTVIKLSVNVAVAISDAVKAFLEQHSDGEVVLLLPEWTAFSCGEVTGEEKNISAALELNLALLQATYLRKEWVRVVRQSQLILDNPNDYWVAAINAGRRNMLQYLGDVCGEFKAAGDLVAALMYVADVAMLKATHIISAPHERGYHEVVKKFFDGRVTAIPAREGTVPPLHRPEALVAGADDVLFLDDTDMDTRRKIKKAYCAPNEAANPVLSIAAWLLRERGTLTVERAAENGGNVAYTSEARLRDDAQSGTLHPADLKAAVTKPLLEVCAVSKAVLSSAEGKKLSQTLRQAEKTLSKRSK
The assay can be described thus: Trypanosoma cruzi tyrosyl tRNA synthetase (TcYRS) _High Tyrosine SOP. Further: in the data most compounds retested in dose-response had high values. The format is functional. The note with it: 30 µM.

Assay [8] concerns the target T4, Tyrosyl-tRNA synthetase, putative (Trypanosoma cruzi (strain CL Brener)). The assay can be described thus: Trypanosoma cruzi tyrosyl tRNA synthetase (TcYRS) SOP. The format is functional. The settings on record: 30 µM.
Assay [9] concerns the target Chromo domain-containing protein 1 (Saccharomyces cerevisiae (strain ATCC 204508 / S288c) (Baker's yeast)) (UniProt P32657). The experiment in a line: ScCHD-1 Enzyme Inhibition Assay. Further: in the data most compounds retested in dose-response had high values. It counts as functional. The settings on record: 30 µM.

Sequence of Sialic acid-binding Ig-like lectin 9 (Homo sapiens) (Q9Y336 whole entry): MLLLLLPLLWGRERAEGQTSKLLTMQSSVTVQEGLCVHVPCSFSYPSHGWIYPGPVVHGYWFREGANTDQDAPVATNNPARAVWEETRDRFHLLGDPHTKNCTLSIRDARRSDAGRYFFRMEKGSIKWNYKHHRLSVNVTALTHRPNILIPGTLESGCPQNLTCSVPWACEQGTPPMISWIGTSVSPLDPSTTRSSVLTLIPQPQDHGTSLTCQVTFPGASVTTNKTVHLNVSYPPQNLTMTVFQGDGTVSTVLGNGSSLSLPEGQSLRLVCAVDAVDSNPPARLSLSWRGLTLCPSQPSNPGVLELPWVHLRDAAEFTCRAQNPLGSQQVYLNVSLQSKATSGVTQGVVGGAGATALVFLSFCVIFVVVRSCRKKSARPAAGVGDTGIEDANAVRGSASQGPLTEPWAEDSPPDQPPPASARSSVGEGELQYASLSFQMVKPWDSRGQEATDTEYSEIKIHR
Sequence of Chromo domain-containing protein 1 (Saccharomyces cerevisiae (strain ATCC 204508 / S288c) (Baker's yeast)) (P32657 whole entry, the tested form may be a part): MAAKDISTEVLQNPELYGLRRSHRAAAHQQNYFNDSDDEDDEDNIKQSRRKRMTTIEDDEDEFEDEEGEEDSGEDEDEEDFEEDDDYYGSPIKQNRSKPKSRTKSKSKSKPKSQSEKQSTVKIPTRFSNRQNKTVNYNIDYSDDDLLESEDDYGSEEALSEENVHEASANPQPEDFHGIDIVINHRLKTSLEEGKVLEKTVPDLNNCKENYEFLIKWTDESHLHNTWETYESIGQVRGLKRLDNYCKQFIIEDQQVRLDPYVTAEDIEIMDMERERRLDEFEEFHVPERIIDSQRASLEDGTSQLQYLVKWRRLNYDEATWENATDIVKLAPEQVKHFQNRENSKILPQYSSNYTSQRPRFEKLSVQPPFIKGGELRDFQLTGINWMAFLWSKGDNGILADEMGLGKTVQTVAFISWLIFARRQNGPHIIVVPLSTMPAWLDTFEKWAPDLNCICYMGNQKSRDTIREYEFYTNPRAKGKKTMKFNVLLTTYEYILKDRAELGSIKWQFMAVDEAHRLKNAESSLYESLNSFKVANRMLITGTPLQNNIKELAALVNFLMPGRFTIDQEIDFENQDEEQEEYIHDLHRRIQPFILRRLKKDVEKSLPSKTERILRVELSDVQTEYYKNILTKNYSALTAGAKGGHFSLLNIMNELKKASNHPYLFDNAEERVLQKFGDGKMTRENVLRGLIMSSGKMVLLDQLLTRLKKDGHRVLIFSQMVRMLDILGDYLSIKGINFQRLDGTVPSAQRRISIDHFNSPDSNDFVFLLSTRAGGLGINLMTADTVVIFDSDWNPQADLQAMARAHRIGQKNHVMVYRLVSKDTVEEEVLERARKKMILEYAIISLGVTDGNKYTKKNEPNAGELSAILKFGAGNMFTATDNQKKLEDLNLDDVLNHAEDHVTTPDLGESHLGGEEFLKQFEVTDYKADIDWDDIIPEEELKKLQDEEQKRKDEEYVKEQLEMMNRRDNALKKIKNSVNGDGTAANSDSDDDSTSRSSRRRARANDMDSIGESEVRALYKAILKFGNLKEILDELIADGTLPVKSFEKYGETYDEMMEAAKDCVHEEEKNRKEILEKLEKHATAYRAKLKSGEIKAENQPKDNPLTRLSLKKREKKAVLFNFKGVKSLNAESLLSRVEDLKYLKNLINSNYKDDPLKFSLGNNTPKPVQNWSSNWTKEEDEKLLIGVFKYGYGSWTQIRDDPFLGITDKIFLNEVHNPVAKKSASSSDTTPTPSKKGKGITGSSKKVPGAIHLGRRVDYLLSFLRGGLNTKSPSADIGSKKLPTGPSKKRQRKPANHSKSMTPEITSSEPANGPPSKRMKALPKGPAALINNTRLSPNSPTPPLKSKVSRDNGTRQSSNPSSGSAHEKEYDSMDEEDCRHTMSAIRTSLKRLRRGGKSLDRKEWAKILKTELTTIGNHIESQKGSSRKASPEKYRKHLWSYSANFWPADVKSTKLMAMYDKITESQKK
Sequence of Protein translocase subunit SecA (Escherichia coli (strain K12)) (P10408 whole entry): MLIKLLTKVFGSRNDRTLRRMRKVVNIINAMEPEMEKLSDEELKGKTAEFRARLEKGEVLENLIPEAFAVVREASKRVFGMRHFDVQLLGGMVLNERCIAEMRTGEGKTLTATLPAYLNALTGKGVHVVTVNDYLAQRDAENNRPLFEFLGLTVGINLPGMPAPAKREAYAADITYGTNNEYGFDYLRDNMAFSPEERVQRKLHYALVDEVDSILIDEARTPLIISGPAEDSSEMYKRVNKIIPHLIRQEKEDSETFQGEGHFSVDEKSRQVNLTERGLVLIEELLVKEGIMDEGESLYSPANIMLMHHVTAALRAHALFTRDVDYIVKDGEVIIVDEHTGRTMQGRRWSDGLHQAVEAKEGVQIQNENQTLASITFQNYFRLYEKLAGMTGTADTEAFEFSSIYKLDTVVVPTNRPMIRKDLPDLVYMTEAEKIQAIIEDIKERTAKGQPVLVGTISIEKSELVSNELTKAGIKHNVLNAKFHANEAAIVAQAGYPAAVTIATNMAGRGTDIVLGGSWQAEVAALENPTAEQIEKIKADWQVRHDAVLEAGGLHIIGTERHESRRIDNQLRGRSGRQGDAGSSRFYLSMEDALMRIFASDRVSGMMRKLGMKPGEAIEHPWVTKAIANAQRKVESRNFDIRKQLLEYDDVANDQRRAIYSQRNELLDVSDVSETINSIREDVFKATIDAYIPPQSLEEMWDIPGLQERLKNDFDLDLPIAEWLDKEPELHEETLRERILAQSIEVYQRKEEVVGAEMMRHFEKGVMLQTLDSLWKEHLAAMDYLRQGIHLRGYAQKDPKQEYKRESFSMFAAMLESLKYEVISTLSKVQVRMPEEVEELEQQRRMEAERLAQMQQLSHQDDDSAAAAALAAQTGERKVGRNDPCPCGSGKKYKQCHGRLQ

Turning to `CN1N=C(C(=O)N2CCCC(CCc3c(F)cccc3F)C2)CCC1=O` (stereo not given), the Percent Effect in assay [1] is -4.37%; in [2] it was 2.7%; in assay [3], 0.625%; in assay [4] it was 7.41%; in the assay on Trypanosoma cruzi it was 1.74%; in assay [5] it was 0%. Further, the Percent Effect in assay [6] was 1.21%; in the assay filed under Homo sapiens, 4.11%; in [7] it was 3.7%; in [8], 7.32%; in [9], -1.23%.
Turning to `CNC(=O)c1cnc(/C=C/c2cc(OC)c(OC)c(OC)c2)s1`, the Percent Effect is -3.62% in assay [1]; 16.2% in assay [2]; -4.03% in assay [3]; 8.07% in assay [4]; 1.56% with Trypanosoma cruzi; 21.2% in assay [5]. Also, the Percent Effect in assay [6] is 16%; in the assay listed under Homo sapiens, 40.4%; in [7], 9.9%; in assay [8], 18.3%; in assay [9], -13%.
On to `Cc1nnc2n1CCN(C(=O)c1cn(-c3ccccc3Cl)nn1)C2`, for which the Percent Effect was -5.44% in assay [1]; 8.22% in [2]; -1.29% in assay [3]; 1.29% in [4]; 0.992% in the assay on Trypanosoma cruzi; -2.79% in assay [5]. In addition, the Percent Effect in [6] is 6.25%; in the assay filed under Homo sapiens it was 0.99%; in [7], 7.29%; in [8], 16.1%; in assay [9], -2.71%.
For `CCN(CC)C(=O)CCNc1cncc(-n2nc(C)cc2C)n1`, the Percent Effect is -5.54% in assay [1]; 5.41% in [2]; 3.1% in [3]; -3.77% in [4]; -7.92% in the assay on Trypanosoma cruzi; 4.71% in assay [5]. Also, the Percent Effect was 13.1% in assay [6]; 6.24% in the assay filed under Homo sapiens; 2.15% in assay [7]; 3.7% in assay [8]; -6.4% in assay [9].
With `COc1ccccc1C(=O)NC(CC(=O)O)c1cccs1` (stereo not given), the Percent Effect in assay [1] is -3.27%; in assay [2] it was 13.9%; in assay [3], 0.385%; in assay [4] it was 5.67%; in the assay with Trypanosoma cruzi it was -1.33%; in assay [5], 2.8%. In addition, the Percent Effect in assay [6] is 20.2%; in the assay filed under Homo sapiens, -5.53%; in assay [7] it was 5.21%; in assay [8] it was 12.7%; in [9] it was -19.2%.
For `CN(C)c1cc2c(nn1)CCN(C(=O)C1CCc3ccccc31)C2` (stereo not given), the Percent Effect was -6.92% in assay [1]; 5.06% in assay [2]; -21.4% in [3]; 3.81% in assay [4]; -0.283% in the assay with Trypanosoma cruzi; 0.38% in [5]. The Percent Effect was -1.06% in assay [6]; 15.8% in the assay filed under Homo sapiens; -5.42% in assay [7]; -8.86% in [8]; -2.71% in assay [9].
Consider `O=C(NCc1cccs1)[C@H]1CC[C@@H]2[C@@H](CCN2c2ncccn2)O1`, for which the Percent Effect is -2.42% in assay [1]; 5.41% in assay [2]; -0.805% in assay [3]; -3.31% in assay [4]; 6.45% in the assay with Trypanosoma cruzi; -0.833% in assay [5]. The Percent Effect in assay [6] was 18.9%; in the assay listed under Homo sapiens, 18.7%; in [7], 8.91%; in [8] it was 18.3%; in assay [9], -3.92%.
Take `Cc1cnn(CC(C)NCc2ccc(S(C)(=O)=O)cc2)c1` (stereo not given): the Percent Effect was -2.77% in assay [1]; 13.9% in [2]; -0.525% in [3]; 2.13% in [4]; -1.74% in the assay with Trypanosoma cruzi; -3.23% in assay [5]. The Percent Effect in assay [6] is 12.3%; in the assay listed under Homo sapiens it was 0.644%; in assay [7], 8.33%; in assay [8], 25.3%; in [9], -28%.
`N#Cc1ccnc(N2CCN(C(=O)NC3CCS(=O)(=O)C3)CC2)c1` (stereo not given): the Percent Effect in assay [1] was -2.8%; in assay [2], 16.2%; in assay [3], -36.1%; in [4], 7.69%; in the assay with Trypanosoma cruzi, -0.464%; in assay [5], -0.185%. Further, the Percent Effect is 9.87% in assay [6]; 14.6% in the assay listed under Homo sapiens; 7.92% in assay [7]; 23.2% in assay [8]; -5.46% in assay [9].
`Cc1ccc(C#N)c(N2CCC(c3nccn3Cc3cscn3)CC2)n1`: the Percent Effect in [1] was -1.6%; in assay [2], 10.7%; in assay [3] it was -4.04%; in assay [4], 15.7%; with Trypanosoma cruzi it was 5.75%; in assay [5], 9.38%. For the same molecule, the Percent Effect is 13.2% in assay [6]; 3.33% in the assay filed under Homo sapiens; 4.92% in assay [7]; 16.1% in assay [8]; -7.28% in assay [9].

The values above are taken from ChEMBL document CHEMBL3988442, “University of Dundee, Small-Polar-MMV Screening Library” (2021).
